# Results reported in PubChem BioAssay (NCI).
# This is part of a sample that, as a whole, favours compounds with a hit. Of some 83,000 tested, about 20% had one in any assay.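 Each cell line was grown in a 96-well plate and treated with one concentration of compound for 48 hours. Values below 10 were considered active.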 Values without a mark were called inactive. Activity calls are given as the source filed them.
# Assays:
# Assay in all cases: NCI-60 one-dose screen, 48 h (100 = growth as untreated, 0 = no growth, -100 = all killed)
# Conditions in all cases: 10 µM unless noted
# DU-145 prostate = system: DU-145 prostate
# K-562 leukemia = system: K-562 leukemia
# MALME-3M melanoma = system: MALME-3M melanoma
# MDA-MB-231 breast = system: MDA-MB-231 breast
# RXF 393 renal = system: RXF 393 renal
# SF-268 CNS = system: SF-268 CNS
# SF-295 CNS = system: SF-295 CNS
# SF-539 CNS = system: SF-539 CNS
# UACC-257 melanoma = system: UACC-257 melanoma
# M14 melanoma = system: M14 melanoma
# HCT-15 colon = system: HCT-15 colon
# HT29 colon = system: HT29 colon
# SNB-75 CNS = system: SNB-75 CNS
# SNB-19 CNS = system: SNB-19 CNS
# U251 CNS = system: U251 CNS
# PC-3 prostate = system: PC-3 prostate
# SK-MEL-5 melanoma = system: SK-MEL-5 melanoma
# UACC-62 melanoma = system: UACC-62 melanoma
# LOX IMVI melanoma = system: LOX IMVI melanoma
# SK-MEL-28 melanoma = system: SK-MEL-28 melanoma
SMILES,growth (DU-145 prostate),growth (K-562 leukemia),growth (MALME-3M melanoma),growth (MDA-MB-231 breast),growth (RXF 393 renal),growth (SF-268 CNS),growth (SF-295 CNS),growth (SF-539 CNS),growth (UACC-257 melanoma),growth (M14 melanoma),growth (HCT-15 colon),growth (HT29 colon),growth (SNB-75 CNS),growth (SNB-19 CNS),growth (U251 CNS),growth (PC-3 prostate),growth (SK-MEL-5 melanoma),growth (UACC-62 melanoma),growth (LOX IMVI melanoma),growth (SK-MEL-28 melanoma)
COc1cc(NC(=O)Nc2cccc(-c3cc(=O)c4c(OC)c(OC)c(OC)cc4o3)c2)cc(OC)c1OC,39.2%,40%,52.6%,47.3%,15.2%,49.4%,47.1%,47.9%,74.1%,55.3%,32.7%,46%,-0.583% (active),46.9%,27.5%,44.8%,43%,48.4%,24.7%,53.5%
COC(=O)c1ccc(NC2=C(Cl)C(=O)C(C)=C(C)C2=O)cc1,85.3%,4.61% (active),85%,68.9%,65.8%,87.3%,36.6%,65.9%,79.5%,45.8%,40%,63.3%,64.5%,53.5%,59.4%,36.6%,44.6%,5.89% (active),24.7%,75.9%
COc1cc(/C=N\NC(=O)c2ccc3nc(-c4ccc(Br)cc4)[nH]c3c2)cc(OC)c1OC,65.6%,22.5%,23.4%,101%,9.72% (active),51.7%,32.5%,32.6%,33.1%,38.3%,79.4%,25.3%,57.1%,59.3%,45.1%,46.2%,27.5%,28.1%,35.2%,30.2%
Brc1cc(-c2cc(-c3ccc4c(c3)OCCO4)[nH]n2)cs1,54.2%,15%,35.5%,51.6%,47.5%,62.6%,41.7%,41%,76.4%,35%,24.4%,22.6%,19.9%,56.9%,40%,61.8%,23.5%,54.7%,42.3%,58.6%
Cn1c(SCC(=O)c2ccc(F)cc2)nc2ccccc2c1=O,98%,76.4%,109%,91.7%,108%,99%,97.9%,98.2%,107%,95.8%,104%,101%,91.1%,96.9%,95.3%,94.8%,91.6%,82.2%,96.3%,105%
Fc1cccc(Cl)c1/C=N/Nc1nc(N/N=C/c2c(F)cccc2Cl)nc(N2CCCCC2)n1,61%,32.3%,-4.19% (active),42.1%,-3.38% (active),36.7%,2.57% (active),56.3%,11.7%,11.9%,3.94% (active),3.5% (active),37.5%,25.8%,26.8%,18.7%,-59.1% (active),18.3%,19.6%,44.9%
Cc1ccc2c(n1)C(=O)C(Cl)=C(Nc1ccc(C(F)(F)F)cc1)C2=O,105%,7.13% (active),-49.6% (active),76.4%,-15.7% (active),97.7%,112%,101%,35.6%,28.6%,-58.6% (active),96.8%,115%,97.5%,91.5%,72.4%,95.3%,96.6%,-57.1% (active),51%
CN1CCC[C@]2(C)[C@H]3CC[C@@H]4[C@@H]5[C@H]6OC[C@@]5(CCC6(C)C)CC[C@@]4(C)[C@]3(C)CC[C@H]2C1(C)C,56.2%,4.84% (active),89.1%,67.3%,74.5%,103%,103%,78.4%,107%,97.9%,24.4%,21.6%,89.1%,84.8%,27.5%,74.2%,93.8%,98.4%,-74.5% (active),96.2%
O=C(/C=C/c1ccc(F)cc1)Nc1cccc2cccnc12,107%,101%,100%,100%,110%,104%,111%,102%,114%,98.5%,75.4%,105%,106%,109%,102%,98.5%,98.7%,91.8%,121%,109%
CN(C)S(=O)(=O)c1ccc(-c2nc(C(Cl)Cl)nc3cc(-c4ccc(F)cc4)nn23)cc1,5.97% (active),8.44% (active),-11.5% (active),1.26% (active),-19.2% (active),19.4%,21.8%,31.7%,52.4%,1.95% (active),-35.7% (active),-5.58% (active),48.3%,23.5%,2.76% (active),26.7%,55.1%,26%,-6.07% (active),27.1%
COc1ccc2c(c1)C=CC1(O2)Oc2ccc(OC)cc2C=C1C (stereo not given),34.1%,8.41% (active),55.2%,2.14% (active),-12.3% (active),54.4%,7.92% (active),-11% (active),73%,3.03% (active),24.7%,4.04% (active),-8.45% (active),27.5%,12.3%,29.8%,24.9%,19.1%,22.2%,54.2%
Fc1ccc(-c2cn3c(-c4c[nH]c5ccc(Br)cc45)csc3n2)cc1,67.4%,90.3%,51.4%,15.5%,79.6%,50.9%,64.1%,34.3%,93.5%,67.4%,77.8%,97.9%,-7.44% (active),52.6%,47.8%,73.6%,95.2%,65.7%,13.1%,87.8%
CC1=C(C)C(=O)C(Nc2ccc(C)cc2)=C(Br)C1=O,106%,-21.3% (active),112%,70.1%,97.7%,97.3%,98.1%,100%,93.8%,106%,95.9%,108%,89%,101%,104%,87.8%,94%,92.2%,29.9%,112%
COc1cccc2c1[C@H](OC)[C@]13O[C@@]1(C2=O)[C@H](O)[C@H](C)[C@@](O)(C(=O)[C@@H]1O[C@H]1C)[C@@H]3O,-20.6% (active),-27% (active),-56.7% (active),-1.86% (active),-77.3% (active),-24.7% (active),-21.8% (active),-29% (active),-28.3% (active),-89.7% (active),-14.8% (active),-28.9% (active),-61.7% (active),1.38% (active),-13.3% (active),-19.4% (active),-97.7% (active),-45.5% (active),-62% (active),-10.4% (active)
